Results on 38 compounds are retold here after PubChem BioAssay (Tox21).

For test [1], the target named is Cytochrome P450 2C9 (Homo sapiens) (UniProt P11712). The test is described as follows: Cytochrome P450 Family 2 Subfamily C Member 9 (CYP2C9) small molecule antagonists: luciferase reporter qHTS assay (AID 1671198). For activity change, negative = inhibition: series mostly up to about 120 µM. The method, boiled down:
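Enzyme-substrate mix preincubated with compound 10 min at room temperature; reaction started with NADPH regeneration solution, 1 h 37C. Luminescent luciferin product read after 20 min detection reagent.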
On the technique in general: In a reporter assay the amount or activity of a reporter protein is the signal.

In test [2] the target is Cytochrome P450 1A2 (Homo sapiens) (UniProt P05177). In words: Cytochrome P450 Family 1 Subfamily A Member 2 (CYP1A2) small molecule antagonists: luciferase reporter qHTS assay (AID 1671199). For activity change, negative = inhibition: series mostly up to about 120 µM. The method, boiled down: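 P450-Glo CYP1A2 enzyme–proluciferin substrate mix with compound 10 min at room temperature, then NADPH regeneration 1 h at room temperature. Luciferin detection reagent added, luminescence read after 20 min; furafylline positive control.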

In test [3] the target is Voltage-gated inwardly rectifying potassium channel KCNH2 (Homo sapiens) (UniProt Q12809). In words: Human Ether-a-go-go-Related Gene (hERG) channel small molecule antagonists: fluorescence cell-based qHTS assay (AID 1671200).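 For activity change, negative = inhibition: hERG-expressing U2OS cells given a thallium stimulus after FluxOR II dye loading; series mostly up to about 77 µM.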 The gist of the method: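 Cell line hERG-U2OS; dye FluxOR II, 1 h RT dark; Tl+ stimulus; ex 480/em 540 nm, read each second for 2 min.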
The target in test [4] is Cytochrome P450 3A4 (Homo sapiens) (UniProt P08684). In words: Cytochrome P450 Family 3 Subfamily A Member 4 (CYP3A4) small molecule antagonists: luciferase reporter qHTS assay (AID 1671201). For activity change, negative = inhibition: series mostly up to about 120 µM. The method, boiled down: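 Room-temperature assay throughout: 10 min compound–enzyme/substrate preincubation, 1 h reaction after NADPH regeneration solution, 20 min detection. Luciferin formed from proluciferin substrate is quantified by luminescence.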

Results filed as inconclusive are left out. Values without a mark were called inactive. Calls of active or inactive are those of the source. Calls come from the whole dose curve; as a rule, active = well fitted curve in the direction sought with a large enough effect in the repeat runs; inconclusive = weak or mixed curves; inactive = no such curve, though single readings can be large; an effect the other way counts as inactive or inconclusive.
% is set by controls: 0 for no effect and ±100 for the full control effect; potency is the fitted concentration of half-maximal effect.
Note: nearly all actives have a fitted effect of over 50% in size.

Cytochrome P450 2C9 (Homo sapiens), sequence (P11712 whole entry, looked up): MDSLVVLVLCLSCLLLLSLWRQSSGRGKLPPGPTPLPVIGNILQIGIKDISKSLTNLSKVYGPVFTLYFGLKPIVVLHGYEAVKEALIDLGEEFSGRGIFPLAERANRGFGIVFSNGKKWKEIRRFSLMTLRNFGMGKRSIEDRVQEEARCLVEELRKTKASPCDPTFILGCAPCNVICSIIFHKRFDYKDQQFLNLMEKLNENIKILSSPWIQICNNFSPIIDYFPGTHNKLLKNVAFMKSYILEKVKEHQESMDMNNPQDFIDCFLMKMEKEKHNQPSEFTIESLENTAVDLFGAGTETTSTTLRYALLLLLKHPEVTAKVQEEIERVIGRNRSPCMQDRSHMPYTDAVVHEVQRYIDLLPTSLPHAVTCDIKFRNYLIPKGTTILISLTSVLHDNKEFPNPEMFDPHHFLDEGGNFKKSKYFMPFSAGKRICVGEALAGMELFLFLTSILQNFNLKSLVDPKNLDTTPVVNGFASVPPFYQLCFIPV
Cytochrome P450 3A4 (Homo sapiens), sequence (P08684 whole entry, looked up): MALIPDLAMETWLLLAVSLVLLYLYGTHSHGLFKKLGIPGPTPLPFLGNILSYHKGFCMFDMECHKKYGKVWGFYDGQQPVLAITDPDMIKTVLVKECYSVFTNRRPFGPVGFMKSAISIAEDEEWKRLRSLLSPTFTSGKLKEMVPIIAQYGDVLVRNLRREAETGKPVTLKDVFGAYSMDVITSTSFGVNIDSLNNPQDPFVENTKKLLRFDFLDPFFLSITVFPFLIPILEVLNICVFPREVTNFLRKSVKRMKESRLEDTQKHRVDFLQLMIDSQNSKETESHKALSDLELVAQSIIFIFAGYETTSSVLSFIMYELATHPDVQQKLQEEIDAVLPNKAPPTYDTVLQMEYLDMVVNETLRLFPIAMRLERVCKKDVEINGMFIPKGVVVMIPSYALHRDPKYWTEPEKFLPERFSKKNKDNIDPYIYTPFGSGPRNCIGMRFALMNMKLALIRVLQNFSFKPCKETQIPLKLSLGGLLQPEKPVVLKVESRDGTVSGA
Cytochrome P450 1A2 (Homo sapiens), sequence (P05177 whole entry, looked up): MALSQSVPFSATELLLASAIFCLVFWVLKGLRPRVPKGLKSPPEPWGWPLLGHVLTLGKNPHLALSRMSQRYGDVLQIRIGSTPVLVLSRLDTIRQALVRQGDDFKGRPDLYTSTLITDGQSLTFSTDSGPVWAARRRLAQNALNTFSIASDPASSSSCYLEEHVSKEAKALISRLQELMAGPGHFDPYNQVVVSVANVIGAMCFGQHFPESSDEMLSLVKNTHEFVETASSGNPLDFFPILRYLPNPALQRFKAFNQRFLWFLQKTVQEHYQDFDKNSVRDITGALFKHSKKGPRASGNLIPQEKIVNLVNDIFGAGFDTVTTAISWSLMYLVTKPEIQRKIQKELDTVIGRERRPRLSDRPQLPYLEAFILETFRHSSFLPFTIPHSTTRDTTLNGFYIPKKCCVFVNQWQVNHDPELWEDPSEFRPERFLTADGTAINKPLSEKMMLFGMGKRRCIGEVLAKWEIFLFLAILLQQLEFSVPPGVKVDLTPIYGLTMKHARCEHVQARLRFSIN
Voltage-gated inwardly rectifying potassium channel KCNH2 (Homo sapiens), sequence (Q12809 whole entry, looked up): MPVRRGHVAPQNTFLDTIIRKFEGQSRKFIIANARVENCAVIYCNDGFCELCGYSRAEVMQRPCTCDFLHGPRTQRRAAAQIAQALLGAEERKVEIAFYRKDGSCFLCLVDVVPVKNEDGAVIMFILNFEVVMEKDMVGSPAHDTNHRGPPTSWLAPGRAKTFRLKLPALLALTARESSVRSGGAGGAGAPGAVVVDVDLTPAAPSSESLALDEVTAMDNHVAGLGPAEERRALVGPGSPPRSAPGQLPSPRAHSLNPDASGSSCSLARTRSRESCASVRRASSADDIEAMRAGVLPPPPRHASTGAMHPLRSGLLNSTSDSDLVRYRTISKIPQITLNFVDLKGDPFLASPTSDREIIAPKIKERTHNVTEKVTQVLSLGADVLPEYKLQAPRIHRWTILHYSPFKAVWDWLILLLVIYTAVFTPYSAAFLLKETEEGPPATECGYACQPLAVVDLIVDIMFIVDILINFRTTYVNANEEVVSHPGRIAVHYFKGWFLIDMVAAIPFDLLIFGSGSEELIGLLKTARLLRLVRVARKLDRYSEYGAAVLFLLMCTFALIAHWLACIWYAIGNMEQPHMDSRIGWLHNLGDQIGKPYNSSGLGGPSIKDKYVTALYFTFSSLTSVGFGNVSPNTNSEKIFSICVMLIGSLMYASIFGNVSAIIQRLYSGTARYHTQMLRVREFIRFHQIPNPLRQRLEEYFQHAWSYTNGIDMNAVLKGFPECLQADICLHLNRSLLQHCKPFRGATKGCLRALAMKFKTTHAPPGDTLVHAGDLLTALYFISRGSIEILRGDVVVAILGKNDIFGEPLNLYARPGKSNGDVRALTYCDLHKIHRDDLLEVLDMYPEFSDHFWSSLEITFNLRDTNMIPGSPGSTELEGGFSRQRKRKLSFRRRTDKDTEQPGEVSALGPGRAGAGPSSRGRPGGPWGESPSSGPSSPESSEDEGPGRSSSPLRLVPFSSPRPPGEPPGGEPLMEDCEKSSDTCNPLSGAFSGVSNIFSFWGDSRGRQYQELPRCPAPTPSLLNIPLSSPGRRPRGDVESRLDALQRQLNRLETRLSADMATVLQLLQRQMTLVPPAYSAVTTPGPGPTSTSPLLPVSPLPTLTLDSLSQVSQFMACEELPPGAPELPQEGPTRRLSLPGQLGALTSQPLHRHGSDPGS

As for `CCCCCCCCCCCCCCCCCBr`, the figures for the activity change, negative = inhibition in test [1], in test [2] and in test [3] were 0.482% [at 23.6 µM], -12.4% [at 23.6 µM] and 7.46% [at 15.8 µM], respectively.

For the compound `Oc1ccc(O)c2c(O)cccc12`, the Potency entry in test [1], in test [3] and in test [4] was “inactive” throughout. Further, in test [2], the Potency is 39.6 µM (active).

`CC[C@H](C)[C@H](N)C(=O)O`: the Potency entry in test [1], in test [2], in test [3] and in test [4] was “inactive” each time.

Turning to `COC(=O)C(C)=O`, the Potency entry in test [1], in test [3] and in test [4] was “inactive” throughout. The Potency in test [2] is 31.9 µM (active).

For the compound `CC(=O)N(O)CCCCCNC(=O)CCC(=O)N(O)CCCCCNC(=O)CCC(=O)N(O)CCCCCN`, the Potency result in test [1] and in test [3] was “inactive” in each case. Also, the Potency in test [2] is 24.5 µM (active).

Regarding `CC[C@H](C)[C@@H](C(=O)O)n1sc2ccccc2c1=O`, the Potency result in test [1], in test [3] and in test [4] was “inactive” each time. In addition, the Potency in test [2] was 25.2 µM (active).

Consider `CCc1nn(C2CCCCC2)c2cc(C3(C#N)CCC(C(=O)O)CC3)ccc12` (centres undefined), for which the Potency in test [1] was 20 µM (active). In addition, the Potency result in test [2], in test [3] and in test [4] was “inactive” in each case.

On to `C[C@@H](C1=C(CCN(C)C)Cc2ccccc21)c1ccccn1`, for which the Potency result in test [1], in test [2] and in test [4] was “inactive” throughout. In test [3], the Potency was 19 µM (active).

Turning to `Oc1ccc2c(c1)OCO2`, the Potency was 9.95 µM (active) in test [1], 31.5 µM (active) in test [2] and 22.3 µM (active) in test [4]. The Potency entry in test [3] is “inactive”.

With `O=C(O)COC(=O)Cc1ccccc1Nc1c(Cl)cccc1Cl`, in test [1], the Potency was 13.8 µM (active). Moreover, the Potency entry in test [2], in test [3] and in test [4] was “inactive” each time.

As for `CC(O)C1CCCCC1` (centres undefined), the Potency result in test [1], in test [2] and in test [3] was “inactive” each time.

Take `CCOC(=O)CC(C)C`: the Potency entry in test [1], in test [2], in test [3] and in test [4] was “inactive” in each case.

Turning to `NC(=S)N/N=C/c1cccnc1`, the Potency result in test [1], in test [3] and in test [4] was “inactive” each time. Moreover, the Potency in test [2] is 17.4 µM (active).

As for `CN(C)CC[C@@H](c1ccc(Br)cc1)c1ccccn1`, the Potency result in test [1], in test [3] and in test [4] was “inactive” in each case. In addition, the Potency in test [2] is 24.5 µM (active).

Turning to `O=C(NN1CCCC1)NS(=O)(=O)c1ccc(Cl)cc1`, the Potency result in test [1], in test [2], in test [3] and in test [4] was “inactive” in each case.

As to `CC/C(=C\C(=N/O)C(N)=O)C(C)[N+](=O)[O-]` (centres undefined), the Potency result in test [1], in test [2], in test [3] and in test [4] was “inactive” in each case.

Take `O=C1CCCCCO1`: the Potency entry in test [1], in test [3] and in test [4] was “inactive” in each case. The Potency in test [2] is 35.9 µM (active).

Take `CCCCOC(O)CC` (centres undefined): the Potency entry in test [1], in test [2], in test [3] and in test [4] was “inactive” in each case.

Turning to `CN(C)CCCNCCCN`, the Potency entry in test [1], in test [3] and in test [4] was “inactive” in each case. The Potency in test [2] was 35.4 µM (active).

Turning to `Cc1cc(CC(=O)O)c(C)n1-c1ccc(Cl)cc1`, in test [1], the Potency was 15.5 µM (active). For the same compound, the Potency entry in test [2] and in test [3] was “inactive” each time.

Turning to `Cl/C(=C\n1cncn1)c1ccc(Cl)cc1Cl`, the Potency in test [1] is 15.5 µM (active); in test [2], 1.55 µM (active). In addition, the Potency result in test [3] and in test [4] was “inactive” throughout.

Turning to `C=CCCCCCC`, the Potency entry in test [1], in test [2], in test [3] and in test [4] was “inactive” each time.

For the compound `CCN(CC)CCNC(C(=O)OCCC(C)C)c1ccccc1` (centres undefined), the Potency entry in test [1] and in test [2] was “inactive” in each case. Besides, in test [3], the Potency was 9.52 µM (active).

Turning to `SC1CCCC1`, the Potency result in test [1], in test [2] and in test [3] was “inactive” throughout.

For the compound `CCCCCc1ccc(N)cc1`, the Potency is 28.3 µM (active) in test [1], 28.3 µM (active) in test [2] and 31.7 µM (active) in test [4]. The Potency result in test [3] is “inactive”.

Take `CC(C)CCCCCCOC(=O)c1ccc(C(=O)OCCCCCCC(C)C)c(C(=O)OCCCCCCC(C)C)c1`: the Potency in test [1] is 71 µM (active). Further, the Potency result in test [2], in test [3] and in test [4] was “inactive” in each case.

For the compound `CC(C)(C)c1cc(CO)cc(C(C)(C)C)c1O`, the Potency in test [1] was 32.3 µM (active). Moreover, the Potency result in test [2] and in test [3] was “inactive” throughout.

On to `Cc1ccc(C(N)=O)cc1N`, for which the Potency entry in test [1] and in test [3] was “inactive” each time. Also, the Potency in test [2] is 35.6 µM (active).

For the compound `O=C(CC(=O)c1ccccc1)c1ccccc1`, the Potency is 38.2 µM (active) in test [1] and 3.82 µM (active) in test [2]. In addition, the Potency entry in test [3] and in test [4] was “inactive” each time.

As for `CC1(C)[C@H]2CC[C@]1(C)[C@H](O)C2`, the Potency entry in test [1], in test [2], in test [3] and in test [4] was “inactive” throughout.

For `O=C(O)[C@@H]1[C@H]2C[C@H]3c4[nH]c5ccccc5c4CCN3C[C@@H]2CC[C@@H]1O`, the Potency result in test [1], in test [2], in test [3] and in test [4] was “inactive” each time.

For `COCCO`, the Potency entry in test [1], in test [2], in test [3] and in test [4] was “inactive” throughout.

In the case of `CCCCCC/C=C/C=O`, in test [1], the Potency was 63.3 µM (active). Also, the Potency result in test [2], in test [3] and in test [4] was “inactive” in each case.

With `Cc1occc1S`, the Potency in test [1] is 35.6 µM (active); in test [4] it was 28.3 µM (active). For the same compound, the Potency entry in test [2] and in test [3] was “inactive” throughout.

On to `CC(=O)c1ccc2c(c1)[C@H](NC(=O)c1ccc(F)cc1)[C@@H](O)C(C)(C)O2`, for which the results for the Potency in test [1], in test [2] and in test [4] were 33.5 µM (active), 33.5 µM (active) and 29.9 µM (active), respectively. Moreover, in test [3], the Potency entry was “inactive”.

As to `c1ccc(CNCc2ccccc2)cc1`, the Potency in test [1] was 44.8 µM (active); in test [2], 25.2 µM (active). The Potency entry in test [3] and in test [4] was “inactive” throughout.

On to `CC(C)(C)C1CCCCC1O` (centres undefined), for which the Potency entry in test [1], in test [2], in test [3] and in test [4] was “inactive” each time.

As to `NC1CCN(c2nc3c(cc2F)c(=O)c(C(=O)O)cn3-c2ccc(F)cc2F)C1` (centres undefined), the Potency entry in test [1], in test [2], in test [3] and in test [4] was “inactive” in each case.
